Test results as given in PubChem BioAssay (NCI).
Compounds without any hit were thinned out: in the full panel of roughly 79,000, 15% have a hit. Calls of active or inactive are those of the source. Cut-off read from the data, not from the text of the source: active = growth inhibition above about 70%; inactive = the rest.

Assays:
[1] = NCI Yeast Anticancer Drug Screen. Data for the rad52 strain (AID 147);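 note: 0% = growth of vehicle-treated control cultures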; conditions: S. cerevisiae rad52 mutant growth inhibition, active compounds read high
How it was run: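 Screen used a yeast mutant impaired in DNA repair. After compound exposure, growth was measured. Values reflect inhibition compared with vehicle-treated cells.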

[2] = NCI Yeast Anticancer Drug Screen. Data for the wt1 strain (AID 149);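 note: 0% = growth of vehicle-treated wt1 cultures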; conditions: S. cerevisiae wt1 strain (SPY 50644) growth inhibition, active compounds read high
How it was run: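 Yeast wt1 strain exposed to compounds; growth inhibition measured relative to vehicle-treated controls.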

[3] = NCI Yeast Anticancer Drug Screen. Data for the rad50EPP+ strain (AID 151);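 note: 0% = growth of vehicle-treated control cultures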; conditions: S. cerevisiae rad50 mutant strain, active compounds read high
How it was run: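 Exposing the rad50EPP+ strain to each compound, growth was compared with vehicle-only cultures to give inhibition.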

[4] = NCI Yeast Anticancer Drug Screen. Data for the mgt1 strain (AID 153); conditions: S. cerevisiae mgt1 mutant growth inhibition, active compounds read high
How it was run: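 Genetically defined yeast (mgt1) treated with compound; inhibition of growth expressed against vehicle-treated controls.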

[5] = NCI Yeast Anticancer Drug Screen. Data for the rad50 strain (AID 155);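 note: 0% = growth of vehicle-only cultures of the same strain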; conditions: S. cerevisiae rad50 strain growth inhibition, active compounds read high
How it was run: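 Yeast carrying a defined DNA repair defect were exposed to test compounds, and growth was compared with vehicle-treated controls to give percent inhibition.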

[6] = NCI Yeast Anticancer Drug Screen. Data for the mec2-1 strain (AID 157); conditions: S. cerevisiae mec2-1 strain, active compounds read high
How it was run: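 Readout is yeast growth inhibition, normalised to vehicle-treated controls, in the mec2-1 strain exposed to compound.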

[7] = NCI Yeast Anticancer Drug Screen. Data for the rad14 strain (AID 159);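 note: 0% = growth of vehicle-treated control cultures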; conditions: S. cerevisiae rad14 strain growth inhibition, active compounds read high
How it was run: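 Yeast cells carrying a defined DNA-repair defect were exposed to compounds, and growth inhibition was calculated relative to vehicle-treated control cultures.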

[8] = NCI Yeast Anticancer Drug Screen. Data for the sgs1 mgt1 strain (AID 161);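 note: 0% = growth of cultures given vehicle only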; conditions: S. cerevisiae sgs1 mgt1 strain, active compounds read high
How it was run: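 Compounds are added to genetically altered yeast, and growth is compared with cultures given vehicle alone to give percent inhibition.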

[9] = NCI Yeast Anticancer Drug Screen. Data for the CLN2oe strain (AID 163);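 note: 0% = growth of vehicle-only control cultures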; conditions: S. cerevisiae CLN2oe strain, active compounds read high
How it was run: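 Values reflect how much compound exposure reduced yeast growth, referenced to vehicle-exposed cells. Assay organism is a strain with a defined genetic change affecting cell-cycle control.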

[10] = NCI Yeast Anticancer Drug Screen. Data for the cln2 rad14 strain (AID 165);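 note: 0% = growth equal to vehicle treated cultures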; conditions: S. cerevisiae cln2 rad14 strain, active compounds read high
How it was run: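 Relative to vehicle controls, growth inhibition of compound-treated cln2 rad14 yeast was recorded.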

[11] = NCI Yeast Anticancer Drug Screen. Data for the bub3 strain (AID 167); conditions: S. cerevisiae bub3 mutant strain, active compounds read high
How it was run: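 Compounds were applied to a genetically altered yeast strain carrying a cell-cycle control defect. Growth inhibition was scored against vehicle-treated controls.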

[12] = NCI Yeast Anticancer Drug Screen. Data for the wt2 strain (AID 169);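 note: 0% = growth of vehicle-treated yeast cultures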; conditions: S. cerevisiae wt2 strain growth inhibition, active compounds read high
How it was run: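 Values express reduction in yeast growth under compound treatment, referenced to vehicle-treated cells.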

[13] = NCI Yeast Anticancer Drug Screen. Data for the mlh1 strain (AID 171);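 note: 0% = growth of vehicle-treated control cultures of the same strain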; conditions: S. cerevisiae mlh1 strain growth inhibition, active compounds read high
How it was run: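 Steps: expose the defined-mutant yeast strain to compound; expose a parallel culture to vehicle; measure growth; express compound effect as inhibition relative to the vehicle culture.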

[14] = NCI Yeast Anticancer Drug Screen. Data for the sgs1 strain (AID 173);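 note: 0% = growth of vehicle-only control cultures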; conditions: S. cerevisiae sgs1 mutant, active compounds read high
How it was run: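 Treat defined-mutant yeast with compound; measure growth; calculate inhibition relative to vehicle-treated cells.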

[15] = NCI Yeast Anticancer Drug Screen. Data for the mlh1 rad18 strain (AID 175); conditions: S. cerevisiae mlh1 rad18 strain growth inhibition, active compounds read high
How it was run: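 Test agents were incubated with a yeast strain of defined genotype (DNA damage repair defect). Inhibition of growth was derived by comparison with vehicle-exposed cultures.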

[16] = NCI Yeast Anticancer Drug Screen. Data for the rad18 strain (AID 177); conditions: S. cerevisiae rad18 mutant growth inhibition, active compounds read high
How it was run: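 A genetically defined yeast mutant impaired in DNA damage repair was treated with test compounds, then its growth was measured against cultures receiving vehicle alone.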

[17] = at 5.0 µM (retest, dose inferred, filed as 0.5)
[18] = at 50.0 µM (retest, dose inferred, filed as 5.0)

Measured: growth inhibition

Cc1ccc(-n2cc(-c3ccc(Cl)cc3)c(C#N)c2N)cc1
inactive: [1]; at 1.2 µM 0% | [1]; at 3.7 µM 1% | [1]; at 11.0 µM 6% | [1]; at 33.0 µM 17% | [1]; at 100.0 µM 23% | [2]; at 1.2 µM -4% | [2]; at 3.7 µM -2% | [2]; at 11.0 µM 1% | [2]; at 33.0 µM -2% | [2]; at 100.0 µM -3% | [3]; at 1.2 µM -1% | [3]; at 3.7 µM 3% | [3]; at 11.0 µM 23% | [3]; at 33.0 µM 56% | [3]; at 100.0 µM 56% | [4]; at 1.2 µM 1% | [4]; at 3.7 µM -4% | [4]; at 11.0 µM 2% | [4]; at 33.0 µM -41% | [4]; at 100.0 µM -3% | [5]; at 1.2 µM -3% | [5]; at 3.7 µM -3% | [5]; [17] 13% | [5]; at 11.0 µM -31% | [5]; at 33.0 µM 4% | [5]; [18] 69% | [5]; at 50.0 µM 63.3% | [5]; at 100.0 µM 13% | [6]; at 1.2 µM 0% | [6]; at 3.7 µM -8% | [6]; [17] -3% | [6]; at 11.0 µM -4% | [6]; at 33.0 µM -4% | [6]; [18] 43% | [6]; at 50.0 µM 47.3% | [6]; at 100.0 µM 1% | [7]; at 1.2 µM -1% | [7]; at 3.7 µM 1% | [7]; at 11.0 µM -1% | [7]; at 33.0 µM -12% | [7]; at 100.0 µM 5% | [8]; [17] -3% | [8]; [18] 52% | [8]; at 50.0 µM 67.6% | [9]; at 1.2 µM -6% | [9]; at 3.7 µM -13% | [9]; at 11.0 µM -12% | [9]; at 33.0 µM -7% | [9]; at 100.0 µM -4% | [10]; [17] -9% | [10]; [18] 7% | [10]; at 50.0 µM 43.6% | [11]; at 1.2 µM -6% | [11]; at 3.7 µM -5% | [11]; [17] -33% | [11]; at 11.0 µM 3% | [11]; at 33.0 µM -2% | [11]; [18] 64% | [11]; at 50.0 µM 61.6% | [11]; at 100.0 µM 8% | [12]; at 1.2 µM -1% | [12]; at 3.7 µM -1% | [12]; at 11.0 µM 1% | [12]; at 33.0 µM 3% | [12]; at 100.0 µM 4% | [13]; at 1.2 µM -6% | [13]; at 3.7 µM -5% | [13]; at 11.0 µM -1% | [13]; at 33.0 µM -2% | [13]; at 100.0 µM -4% | [14]; at 1.2 µM -2% | [14]; at 3.7 µM 0% | [14]; at 11.0 µM 2% | [14]; at 33.0 µM 10% | [14]; at 100.0 µM 16% | [15]; [17] -15% | [15]; [18] 55% | [16]; at 1.2 µM -5% | [16]; at 3.7 µM 1% | [16]; at 11.0 µM 4% | [16]; at 33.0 µM 6% | [16]; at 100.0 µM 41%
active: [15]; at 50.0 µM 78.3%
